About 83,000 compounds went through this panel and 20% of them were active in at least one assay; those are over-represented in the sample as a whole.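 How to read the values: 0–100, growth inhibition (40 = 60% inhibited); 0, no net growth; -100 to 0, cell death (-40 = 40% of starting cells died; -100 = all dead).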 Values without a mark were called inactive. Active and inactive are the calls of the source.

The assay relates to CCRF-CEM leukemia. The experiment in a line: NCI-60 one-dose screen, 48 h (100 = growth as untreated, 0 = no growth, -100 = all killed). The note with it: 10 µM. On the procedure:
Growth inhibition of the CCRF-CEM human tumor cell line is measured as a screen for anti-cancer activity. Cells are grown in 96 well plates and exposed to the test compound for 48 hours. Compounds are tested at a single concentration, which is 10^-5 M for most compounds. The reported endpoint is percent growth (GI% or GIPRCNT), where numbers from 0 - 100% represent growth inhibition, and numbers from -100% - 0 represent cell death. For example, a value of 40 represents 60% growth inhibition. A value of 0 means no net growth occurred over the course of the experiment. A value of -40 indicates 40% of cells at the beginning of the experiment died by the end of the experiment. A value of -100 means all cells are dead at the end of the experiment.
NCI-60 Human Tumor Cell Lines Screen was performed using the standard one-dose NCI protocol, which is described in more detail at https://dtp.cancer.gov/discovery_development/nci-60/default.htm.
Compounds with GIPRCNT values below 10 were considered active. Activity score was based on GIPRCNT using the following formula: […]
Score is 0 for GIPRCNT values of 100 or above, 50 for GIPRCNT values of 0, and 100 for GIPRCNT values of -100.
As for `Cc1ccccc1N1C(=O)c2cc(S(N)(=O)=O)c(Cl)cc2NC1C` (stereo not given), the growth is 103%. For the compound `CCOC(=O)c1cc(C(=O)c2cc(OC)cc(OC)c2)n2ncc3ccccc3c12`, the growth is 23.5%.

On to `CC(=O)OC1CC2C(C)(C)CCC[C@]2(C)C2=C1C(O)=C(C(C)C)C(=O)C2=O` (stereo not given in full), for which the growth was 26.8%. Take `O=c1cn[nH]c2ccc(Br)cc12`: the growth is 96.1%. With `O=C1/C=C/[C@@H](O)[C@@H]2C[C@@H](O)C[C@H]2/C=C/CCC[C@H](C(F)(F)F)O1` the figure was 1.24% (active); with `COc1cc(/C=C/c2cc(/C=C/c3ccc(O)c(OC)c3)n(C(=O)Nc3ccccc3Cl)n2)ccc1O`, -4.54% (active); with `COc1cc(C2C(C#N)=C(N)Oc3cc(O)ccc32)cc(OC)c1OC` (stereo not given), 8.88% (active). Take `CS(=O)(=O)c1nccc(-c2c(-c3cccc(OCc4ccccc4)c3)nc3sccn23)n1`: the growth was 52.5%.

For the compound `O=C1c2ccccc2C(=O)c2c1ccc(C(Br)Br)c2Cl`, the growth is -6.37% (active). As to `O=C1NC(=O)c2c(CCCSc3nc4ccccc4c(=O)n3CCc3ccccc3)cccc21`, the growth was 96%.

Consider `Cc1ccc(S(=O)(=O)N/N=C2\CCCc3ccccc32)cc1`, for which the growth is 91.8%. With `NC(=O)c1cccc(-n2ccc3cc(NC(=O)Nc4ccc(Cl)c(C(F)(F)F)c4)ccc32)n1` the figure was 62.5%.

With `COc1cc2c(Nc3ccc(S(N)(=O)=O)cc3)ncnc2c(OC)c1OC`, the growth was 92.5%.

Regarding `OC[C@H]1OC([S-])[C@H](O)[C@@H](O)[C@@H]1O.[Au+]` (stereo not given in full), the growth is 61.5%. In the case of `O=[N+]([O-])c1cccc(/C=N/NC(=S)NC23CC4CC(CC(C4)C2)C3)c1`, the growth was 86.2%.

Turning to `O=C(NCCCNS(=O)(=O)c1ccc(Cl)cc1)Nc1ccc(-n2cc(-c3ccncc3)c(-c3ccc(Cl)c(O)c3)n2)cc1`, the growth is 23.5%. Consider `Cc1ccc(S(=O)(=O)N(C)CCCCCC(=O)O)cc1`, for which the growth is 110%. In the case of `COc1ccc(-c2nnc(SCC(=O)Nc3ccc(C(=O)/C=C/c4ccccc4)cc3)n2-c2ccccc2)cc1OC`, the growth is 93.6%.

Consider `CCCC1(CN2c3ccccc3Sc3ccc(Cl)cc32)CCN(CC)C1` (stereo not given), for which the growth is -11.2% (active). On to `C/C(=N\O)c1ccc(NC(=O)CSc2nnc(-c3ccccc3)n2-c2ccccc2)cc1`, for which the growth was 92%. With `COc1cc(-c2nn(-c3cccc(NC(=O)CN4CCOCC4)c3)cc2-c2cccnc2)ccc1Cl` the figure was 70.9%; with `COc1ccc(-c2nn(-c3cccc(Cl)c3)cc2-c2nc(N)[nH]c(=O)c2C#N)cc1`, 61.6%; with `COc1ccc(C(=O)c2ccccc2CN2C(=O)c3ccccc3C2=O)cc1`, 91.5%.

With `COc1ccccc1-n1c(-c2sc(NC(C)=O)nc2C)n[nH]c1=S`, the growth is 97.3%. Consider `COc1cc(C2CC(c3ccccc3)=NN2C(C)=O)cc(OC)c1OC` (stereo not given), for which the growth is 34.5%. Consider `CN1CCN(CC(=O)Nc2cccc(-n3cc(-c4ccncc4)c(-c4ccc(Cl)c(O)c4)n3)c2)CC1`, for which the growth is 23.9%.

On to `NC(N)=N/N=C(\c1ccccc1)C(O)c1ccccc1` (stereo not given), for which the growth was 92.7%. Consider `CCn1c(CSc2nc3ccccc3c(=O)n2CCc2ccccc2)n[nH]c1=S`, for which the growth was 83.9%. In the case of `CCN(CC)CCCC(C)Nc1c2ccc(Cl)cc2nc2ccc(OC)cc12` (stereo not given), the growth was 39.4%.

On to `CCN(CCCNc1cc2c(c(N)c1S(=O)(=O)O)C(=O)c1ccccc1C2=O)c1ccccc1`, for which the growth is 102%. `Cc1ccc(C)c(COc2cc(NC(=O)c3ccc4c(c3)OCO4)ccc2N(C)S(C)(=O)=O)c1`: the growth is 13.2%. As for `Cc1cc(=O)n2nnc3cc(C(F)(F)F)ccc3n12`, the growth was 103%. Take `CCCCC(CC)CN=C(N)NC(N)=NCCCCCCN=C(N)NC(N)=NCC(CC)CCCC` (stereo not given): the growth was -54% (active). As for `CCN(CC)CCOC(=O)c1cc(OCc2ccccc2)c(OCc2ccccc2)c(OCc2ccccc2)c1`, the growth was 37%. As to `COc1ccc(-c2n[nH]nc2-c2cc(OC)c(OC)c(OC)c2)cc1`, the growth is 9.31% (active). As for `COc1cc(C(=O)n2nc(-c3cc(OC)c(OC)c(OC)c3)nc2N)cc(OC)c1OC`, the growth is 96.7%. Turning to `CC(=O)Oc1cc(OC(C)=O)c2ccccc2c1OC(C)=O`, the growth is 76.7%. As for `C#C[C@]1(O)CCC2C3CCc4cc(OC5CCCC5)ccc4C3CC[C@@]21C` (stereo not given in full), the growth is 85.4%. Take `C[N+]1(CCCCC[N+]2(C)CCCC2)CCCC1`: the growth is 67.5%. Turning to `COc1ccc(-c2nc(-c3nc4ccc(C)cc4[nH]3)cc3c2[nH]c2ccccc23)cc1`, the growth is 29.4%.

These data come from PubChem BioAssay (NCI).
